# Measurements as given in PubChem BioAssay AID645 (SRMLSC, 2007).
# In all, about 65,000 compounds went through this assay and about 450 (0.69%) were called active. Shown is part of a subset that was picked to be rich in actives. A number with no mark means an inactive call.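 Rule for the calls: active = HER2 level under 5% of the carrier-only control; inconclusive = no clear call, values can overlap the other calls; inactive = the rest.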
# Target: Receptor tyrosine-protein kinase erbB-2 (Homo sapiens) (UniProt P04626)
# Sequence (P04626 whole entry, looked up): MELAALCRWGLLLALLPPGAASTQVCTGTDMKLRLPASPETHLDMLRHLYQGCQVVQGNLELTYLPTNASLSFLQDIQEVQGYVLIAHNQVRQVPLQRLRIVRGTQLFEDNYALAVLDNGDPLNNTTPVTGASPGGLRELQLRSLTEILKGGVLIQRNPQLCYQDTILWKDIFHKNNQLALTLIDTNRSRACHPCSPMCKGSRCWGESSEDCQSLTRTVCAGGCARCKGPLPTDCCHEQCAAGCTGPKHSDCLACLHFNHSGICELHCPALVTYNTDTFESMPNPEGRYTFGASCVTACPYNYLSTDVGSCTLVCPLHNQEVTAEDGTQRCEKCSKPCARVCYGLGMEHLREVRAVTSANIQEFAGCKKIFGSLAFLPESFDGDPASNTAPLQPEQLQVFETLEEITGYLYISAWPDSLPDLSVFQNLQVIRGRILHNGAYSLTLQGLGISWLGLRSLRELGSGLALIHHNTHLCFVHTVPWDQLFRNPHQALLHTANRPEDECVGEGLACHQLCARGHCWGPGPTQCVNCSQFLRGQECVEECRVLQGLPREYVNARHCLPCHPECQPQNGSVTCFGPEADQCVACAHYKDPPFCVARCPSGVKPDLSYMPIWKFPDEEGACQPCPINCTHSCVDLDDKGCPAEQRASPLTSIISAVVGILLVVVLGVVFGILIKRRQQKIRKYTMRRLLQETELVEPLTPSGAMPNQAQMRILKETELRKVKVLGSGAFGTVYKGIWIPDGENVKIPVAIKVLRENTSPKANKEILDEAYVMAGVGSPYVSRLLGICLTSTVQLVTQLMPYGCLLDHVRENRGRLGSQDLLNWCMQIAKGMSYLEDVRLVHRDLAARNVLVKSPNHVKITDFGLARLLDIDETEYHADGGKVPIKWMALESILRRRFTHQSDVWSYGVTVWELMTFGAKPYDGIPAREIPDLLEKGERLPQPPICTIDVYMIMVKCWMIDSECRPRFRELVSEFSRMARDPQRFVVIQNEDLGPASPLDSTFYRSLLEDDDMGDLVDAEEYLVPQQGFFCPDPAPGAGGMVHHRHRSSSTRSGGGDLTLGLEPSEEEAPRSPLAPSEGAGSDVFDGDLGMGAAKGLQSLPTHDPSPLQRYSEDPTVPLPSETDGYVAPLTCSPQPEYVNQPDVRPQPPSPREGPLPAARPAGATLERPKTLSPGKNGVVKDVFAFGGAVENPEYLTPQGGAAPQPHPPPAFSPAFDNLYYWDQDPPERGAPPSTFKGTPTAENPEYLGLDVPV
# Experiment: inhibitors of Her2 protein expression, primary screen, SKBR-3 cells, AlphaScreen, 66K library (AID 645);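 note: 100% = DMSO carrier and 0% = 500 nM PU-H71 HSP90 inhibitor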
# Conditions: SKBR-3 HER2 protein level, 18-24 h, at 10 µM, stronger effect = lower value
row,Compound,HER2 level % of control
1,CCOc1ccc(NCCC(=O)c2ccc3c(c2)OCO3)cc1,95.7%
2,CCCc1[nH]nc2c1C(c1ccc(OC)c(Cn3nc(C)c(Br)c3C)c1)C(C#N)=C(N)O2 (stereo not given),-20.4% (active)
3,COc1ccc(-c2cc3n(n2)CCc2nc4ccccc4n2-3)cc1,74.2%
4,O=C(NC(=O)c1ccc(Cl)c(Cl)c1)OC1CCS(=O)(=O)C1 (stereo not given),106%
5,COc1ccc(-c2c(C)nn3c(N4CCC(C(=O)N5CCCCC5)CC4)cc(C)nc23)cc1OC,83.2%
6,Cn1c(=O)n(C)c(=O)n(CC(=O)N2CCCCC2)c1=O,149%
7,COc1cccc(C(=O)Nc2c3c(nn2-c2cccc(C)c2C)CS(=O)(=O)C3)c1OC,119%
8,CCOC(=O)Cc1csc(NC(=O)C(C)(C)C)n1,135%
9,COc1ccc(CC(=O)Nc2ccc(-c3nnc(-c4ccccc4)o3)cc2)cc1,87.4%
10,CC(=O)c1c(C)n(-c2ccc(N(C)C)cc2)c2ccc(OCC(N)=O)cc12,64.8%
11,CCC(=NC1CC(C)(C)NC(C)(C)C1)C1=C(O)CC(C)(C)CC1=O,76%
12,CCN(CC)CCNC(=O)Cn1cnc2sc(C)c(S(=O)(=O)N3CCOCC3)c2c1=O,103%
13,COc1nc(OC)nc(N(C)CCO)n1,97.4%
14,CCN(CC)C(=O)C1CCC(C)(C(=O)O)C1(C)C (stereo not given),100%
15,CCOC(=O)N1CCC(NC(=O)c2cnn3ccccc23)CC1,106%
16,O=C(CN1C(=O)CCC1=O)Nc1ccc(S(=O)(=O)N2CCOCC2)cc1,103%
17,O=C(c1ccc2c(c1)N(Cc1ccc(F)cc1)C(=O)CS2)N1CCOCC1,98.6%
18,O=C(NCc1cccs1)c1ccc2c(c1)ncn2C1CCCC1,121%
19,COc1ccc(C(c2nnnn2C2CCCCC2)N2CCN(c3ccccc3F)CC2)cc1 (stereo not given),80.7%
20,CCN1C(=O)/C(=C2\SC(N3CCCCC3)=NC2=O)c2ccccc21,121%
21,Cc1ccccc1N1CC(c2nc3ccccc3[nH]2)CC1=O (stereo not given),99.4%
22,Cc1ccc(OCC(O)CN2CCN(CC(O)COc3ccc(C)cc3Cl)CC2)c(Cl)c1 (stereo not given),65.4%
23,OC(COc1cccc2ccccc12)CN1CCN(c2ccccn2)CC1 (stereo not given),105%
24,CCOC(=O)CSc1nncc2ccc(OC)c(OC)c12,115%
25,O=C(NCCN=C1NS(=O)(=O)c2ccccc21)c1ccc(S(=O)(=O)N2CCOCC2)cc1,108%

row,Compound,HER2 level % of control
1,CC(=O)Nc1ccc(S(=O)(=O)Nc2cccc(NC(=O)C(C)(C)C)c2)cc1,127%
2,COc1ccc(-c2n[nH]c(C)c2-c2ccc(OC)c(OC)c2)c(O)c1,82.6%
3,Cc1nnc(SCC(=O)NCc2cccs2)[nH]c1=O,87.7%
4,Cc1nc2ccc(S(=O)(=O)NC(C(=O)N3CCCCCC3)C(C)C)cc2s1 (stereo not given),82.8%
5,CS(=O)(=O)c1ccc2nc(NC(=O)C3CCCCC3)sc2c1,45.1%
6,Cc1cc(C)c2c(c1)c(C)cc1nnc(SCC(=O)NCc3ccco3)n12,104%
7,CCOC(=O)CNC(=O)CN1C(=O)CCSc2ccccc21,106%
8,CC(=O)Nc1ccc(S(=O)(=O)N2CCCC2C(=O)O)cc1 (stereo not given),162%
9,Cc1ccc2c(CSc3nncs3)cc(=O)oc2c1,149%
10,O=C(c1ccco1)N1CCN(C(=O)C2c3ccccc3Oc3ccccc32)CC1,100%
11,COc1ccc(OCC(=O)OCCN(C)C)cc1,117%
12,O=C(C(NS(=O)(=O)c1cccc2nsnc12)c1ccccc1)N1CCN(c2ccccn2)CC1 (stereo not given),70.8%
13,CCn1ncc(Br)c1C(=O)Nc1cc(C)ccc1F,75.8%
14,Cc1nc2ccc(S(=O)(=O)NCC(=O)O)cc2s1,73.5%
15,O=C(C1CCN(S(=O)(=O)c2cccs2)CC1)N1CCCCCC1,100%
16,CCCn1c(SCC(=O)c2ccc3c(c2)OCCO3)nnc1C(C)C,116%
17,CCN1CCc2c(C#N)c(NCc3ccccc3)nc(NCCO)c2C1,94.1%
18,Cc1c(CN2CCC(C)CC2)c(=O)n(-c2ccccc2)n1C,107%
19,COc1cc(NS(=O)(=O)c2ccc(NC(C)=O)cc2)cc(OC)c1,90.4%
20,O=c1[nH]c(CSc2ncc(-c3ccc(F)cc3)n2Cc2ccco2)nc2ccccc12,-21.8% (active)
21,CCCC(NS(=O)(=O)c1ccc(OC)cc1)C(=O)O (stereo not given),96.9%
22,CC1=C(C)CC2C(=O)N(c3cccc4ccccc34)C(=O)C2C1 (stereo not given),102%
23,CCN(CC(=O)NCc1cccs1)c1nnnn1-c1ccccc1,-25.9% (active)
24,CCOC(=O)Cc1c(C)nc2c(C#N)c(C)nn2c1C,92.6%
25,CC(C)C1C2=C(CC(C)(C)CC2=O)ON1c1ccccc1 (stereo not given),89.9%
